# Compound activity: PubChem, National Center for Advancing Translational Sciences (NCATS)
# Anesthetic bind: candidate novel general anesthetic via apoferritin binding. apoferritin/1-aminoanthracene competitive binding, fluorescence. 0.074% of 350,000 active. P02791. Potency, µM (series often up to 77.5 µM), without a hit: at the top dose activity change, negative = displacement, most hits filed as inhibitors; active = well fitted inhibition curve with a large enough effect; inconclusive = small, poorly fitted or top-dose-only effect; inactive = no such curve, though single readings can be large or run the other way; note: potency is the fitted concentration of half-maximal effect; % is set by controls: 0 for no effect and ±100 for the full control effect; nearly all actives have a fitted effect of over 20% in size
# Target sequence (P02791 2-175 limits assumed): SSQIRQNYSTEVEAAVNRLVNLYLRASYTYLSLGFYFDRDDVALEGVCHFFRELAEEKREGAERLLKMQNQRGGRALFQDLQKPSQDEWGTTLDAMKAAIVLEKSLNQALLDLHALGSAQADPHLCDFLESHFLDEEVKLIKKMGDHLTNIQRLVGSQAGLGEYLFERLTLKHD
#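 Apoferritin-based anesthetic binding model; compound displacement of fluorescent 1-AMA measured as endpoint fluorescence after 10 minutes at room temperature, scaled to free-ligand and complex controls.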
# D2 ag-1: agonists of human D2 dopamine receptor (beta-arrestin). activation, % (test concentration not listed). 0.084% of 360,000 active. DiscoveRx PathHunter D2 beta-arrestin, luminescence, 90 min; 100% = 57 uM dopamine signal; in the data active = activation above about 40%; inconclusive = between about 15% and that limit
# Target sequence (P14416 whole entry, looked up): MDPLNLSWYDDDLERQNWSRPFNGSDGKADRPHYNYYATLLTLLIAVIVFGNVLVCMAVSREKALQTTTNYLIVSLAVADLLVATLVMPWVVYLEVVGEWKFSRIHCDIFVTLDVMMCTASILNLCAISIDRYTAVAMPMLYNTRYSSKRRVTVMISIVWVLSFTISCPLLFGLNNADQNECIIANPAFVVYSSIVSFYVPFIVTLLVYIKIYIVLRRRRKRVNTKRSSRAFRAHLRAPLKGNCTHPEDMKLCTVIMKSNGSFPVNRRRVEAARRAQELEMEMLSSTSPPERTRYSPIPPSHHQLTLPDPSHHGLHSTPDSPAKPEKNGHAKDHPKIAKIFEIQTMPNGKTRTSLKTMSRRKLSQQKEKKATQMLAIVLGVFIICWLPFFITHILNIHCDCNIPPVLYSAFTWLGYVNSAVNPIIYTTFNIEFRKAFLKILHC
#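 Agonist mode: compounds alone added to overnight-plated D2 PathHunter cells for 90 min at 37 C, with 57 uM final dopamine (EC100) defining full response. Beta-arrestin recruitment detected by chemiluminescent reagent, read after 1 h at ambient temperature.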
# D2 PAM-1: positive allosteric modulators of human D2 dopamine receptor. P14416. HEK293 T-REx D2, calcium flux, EC20 dopamine potentiation. potentiation, % at 10 µM. 0.34% of 340,000 active. AID 485347;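 active = potentiation over 3 SD above the plate norm, cut at about 30% in these data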; note: 0% is about no effect
#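 Potentiation of an EC20 dopamine calcium response is measured in a force-coupled, tetracycline-inducible Hek293 Trex D2 line. Compound-only kinetic reads over 180 s flag agonists before dopamine addition.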
# D2 antagonist: antagonists of human D2 dopamine receptor. 2% of 340,000 active. HEK293 TREx D2 cells, calcium flux, dopamine EC80. AID 485344. inhibition, % at 10 µM; in the data active = inhibition above about 30%; inactive = below that, where a call was filed; note: 0% is about no effect
#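 Tetracycline-induced HEK293 TREx cells expressing D2 receptor forced-coupled to calcium signalling, loaded with no-wash calcium dye. Compounds added and calcium flux read 180 s, then dopamine added at EC80 and read a further 180 s.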
# D2 PAM-2: positive allosteric modulators of human D2 dopamine receptor | 0.23% of 360,000 active | AID 624464 | potentiation, % (concentration not given with the values) | P14416 | DiscoveRx D2 beta-arrestin cells, luminescence, 90 min; 100% = 57 uM dopamine signal; in the data active = potentiation above about 50%; inconclusive = mostly about 30% to 49%
#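 PathHunter D2 cells, attached overnight at 37 deg C, received compound in DMSO plus dopamine at EC20 (50 nM final) for 90 min at 37 deg C. Beta-arrestin recruitment was read as luminescence after 1 h with detection reagent at ambient temperature.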
# D2 ag-2: agonists of human D2 dopamine receptor; activation, % at 2 µM; AID 485358; HEK293 T-REx D2 cells, calcium flux agonist mode; P14416; 0.53% of 340,000 active;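 active = activation over 3 SD above normal in the single-dose calcium agonist read, cut at about 30% in these data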; note: 0% is about no effect
#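 Agonism is scored from calcium flux in a force-coupled, inducible HEK293 cell line expressing D2, read kinetically for 180 s after compound addition against dopamine controls.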
# An asterisk follows results filed as active; ? = inconclusive; · = no result given; ! = not active in a repeat. Rows were chosen to be rich in hits. Some 2.5% of all compounds tested hit in one or more screens of this group.
SMILES,Anesthetic bind,D2 ag-1,D2 PAM-1,D2 antagonist,D2 PAM-2,D2 ag-2
COc1cccc(/C=N/NC(=O)CNC(=O)c2ccncc2)c1O,-4%,8,65*,-5,-1,1
CCOC(=O)C1=C(C)N(Cc2ccc(C(=O)O)cc2)C(=O)NC1c1ccc([N+](=O)[O-])cc1 (configuration not stated),-2%,-4,0,-13,-1,1
Cc1ccc(OCc2ccc(C(=O)O)o2)cc1C,12%,-1,6,17,-6,0
CCN(CC)c1ccc(/C=C/C(=O)C2C(=O)C=C(C)OC2=O)cc1 (configuration not stated),-11%,-1,·,50*,-1,83*
CC(C)C(NC(=O)c1ccccc1)C(=O)NCc1ccccn1 (configuration not stated),5%,0,-10,61*,2,1
Cc1ccc(C(C(=O)NC2CCCCC2)N(C(=O)Cc2c[nH]c3ccccc23)c2ccccc2C)o1 (configuration not stated),-17%,0,4,-4,-9,-1
COc1ccc(C(CNC(=O)COc2ccc(F)cc2Br)N2CCCC2)cc1 (configuration not stated),-17%,-3,42*,1,-21,-1
Cc1ccc(OCC(=O)O/N=C(\N)Cc2cccs2)cc1C,·,-2,·,·,-4,·
O=C1CC2CCCC(C1)S2=O (configuration not stated),·,2,·,·,-4,·
CC(C)c1nc2ccc(NC(=O)C34CC5CC(CC(C5)C3)C4)cc2[nH]1,?,-2,22,33*,-17,0
CCCn1c(SCC(=O)N2CCN(C(=O)c3ccco3)CC2)nc2ccccc2c1=O,-6%,-2,-2,31*,5,1
Cc1ccccc1Nc1nc(-c2sc(NC(=O)c3cccc(Cl)c3)nc2C)cs1,-6%,·,31*,-12,·,0
CN1CCC=C(C(=O)N2c3ccccc3Sc3ccc(Cl)cc32)C1,2%,-2,-20,39*,-5,0
Cc1ccc(S(=O)(=O)c2cc3c(=O)n4ccccc4nc3n(C)c2=N)cc1C,-12%,-3,36*,4,-3,0
O=C(c1cccc(Br)c1)N1CCN(c2ccc(N3CCOCC3)nn2)CC1,·,-3,-15,33*,-8,0
COc1cccc(-n2c(CCn3nc(C)c([N+](=O)[O-])c3C)n[nH]c2=S)c1,-11%,-4,17,16,-6,0
O=C(COC(=O)COc1ccccc1)Nc1ccc(Br)cc1F,·,-3,·,·,-6,·
Cc1ccc(CN2CCN(CC3CC4C=CC3C4)CC2)cc1 (configuration not stated),-5%,-2,-26,65*,-32,0
COCc1cc(=O)n2[nH]c(SC)nc2n1,4%,0,36*,5,-3,0
Cc1ccc(NC(=O)CNCc2ccccc2)c(Br)c1,-19%,-4,·,-12,-18,0
O=C(NCc1nc(-c2ccc(Cl)cc2)no1)c1ccco1,-13%,0,12,34*,-1,0
O=C(Nc1cc(C(F)(F)F)ccc1-n1cncn1)c1ccc(F)cc1Cl,·,-1,4,35*,-10,0
CC(=O)Nc1ccc(S(=O)(=O)N(C)CC(=O)OC(C)C(=O)N(C)Cc2ccccc2)cc1 (configuration not stated),-3%,0,3,2,1,0
CC(=O)c1cccc(NC(=O)c2ccc(NS(=O)(=O)c3c(C)noc3C)cc2)c1,-9%,-5,-6,9,-14,0
COCc1c(C(=O)NC2CCCCCC2)oc2ccccc12,-10%,?,-27,10,10,31*
SMILES,Anesthetic bind,D2 ag-1,D2 PAM-1,D2 antagonist,D2 PAM-2,D2 ag-2
CCOC(=O)C1=NN(c2ccc(C)cc2)C2(S1)SC(C(C)=O)=C(C)N2c1ccccc1 (configuration not stated),-11%,-3,-6,-6,-16,0
CCCNC(=O)c1onc(CS(=O)(=O)c2cccc(OC)c2)c1C(=O)NCCC,·,2,·,·,0,·
CCC(C)(C)C(=O)Nc1nnc(CCc2ccccc2)s1,?,-1,1,44*,-5,0
Cn1c(=O)c2cc(NC(=O)Nc3cccnc3)ccc2n1Cc1ccc(Cl)cc1,·,7,·,·,-3,·
COc1ccccc1N1CCN(CCCn2c(=S)[nH]c3ccccc3c2=O)CC1,-6%,2,-30,82*,-36,9
Cc1csc(=O)n1CCC(=O)OCC(=O)Nc1ccc(C(N)=O)cc1,·,-5,-4,-3,-1,0
CCN(CC)c1ccc2cc(/C(N)=N/NC(=O)c3cccs3)c(=O)oc2c1,-18%,·,-5,-4,·,21
COC(=O)c1sccc1NC(=O)c1ccc(C)s1,3%,-2,33*,33*,-4,-1
CC(C)(C)NCC(O)COc1ccccc1C(C)(C)C (configuration not stated),-10%,-2,-4,4,-10,1
Cn1cc(CNCCCn2ncc3ccccc32)c(-c2ccccc2F)n1,-10%,-4,-20,37*,-27,1
COCCCNC(=O)c1c[nH]c2ccc(S(=O)(=O)N3CCc4ccccc43)cc2c1=O,?,7,38*,-8,7,0
Cc1ccc(NC(=O)C(C)OC(=O)Cn2cnc3ccccc3c2=O)cc1 (configuration not stated),·,-1,1,7,17,0
Cc1nc2c(OCc3ccc(F)cc3)cccn2c1N(C)C(=O)CCC1CCCC1,·,4,·,·,-10,·
O=C(Nc1ccc(S(=O)(=O)Nc2ccccn2)cc1)c1cccc([N+](=O)[O-])c1,-1%,3,-3,39*,16,0
CN(C)S(=O)(=O)c1ccc(Cl)c(NC(=O)CN2CCC(Cc3ccccc3)CC2)c1,72%,2,-10,42*,-26,-5
COc1ccc(CC(=O)Nc2ccccc2-c2ccccc2)cc1OC,2%,-3,-4,4,7,3
O=c1c2c(nc3cc(-c4ccc(Br)cc4)[nH]n13)CCCC2,-8%,-2,-27,54*,-13,11
